# Laboratory results published in PubChem BioAssay AID894 (National Center for Advancing Translational Sciences (NCATS), 2007).
# Several values for one entry are separate records, joined by “and”; a condition that tells them apart may be missing. Equal values may be shown once. Hit rate of the full screen: of about 150,000 compounds, about 6,500 (4.3%) were called active. Another 12% or so got no clear call; they are omitted. This excerpt belongs to a sample that is enriched for actives. Values without a mark were called inactive. The call rests on the fitted dose curve; in most records, active means well fitted inhibition curve with a large enough effect (not every such curve was filed as active); inconclusive means small, poorly fitted or top-dose-only effect, or another doubt; inactive means no such curve, though single readings can be large or run the other way.
# Target: 15-hydroxyprostaglandin dehydrogenase [NAD(+)] (Homo sapiens) (UniProt P15428)
# Assay: qHTS Assay for Inhibitors of HPGD (15-Hydroxyprostaglandin Dehydrogenase)
# Conditions: purified HPGD, NADH fluorescence kinetic, PGE2 substrate; activity change, negative = inhibition: active compounds read low
# Outline: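 NADH formation kinetics: reaction with 30 uM PGE2 and 1 mM NAD+ (final), 20 nM enzyme, Tris-HCl pH 8 with Tween 20, after 15 min compound preincubation at room temperature. Fluorescence change, last versus first of five reads.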
# On the % scale 0 is the no-effect control and ±100 the full control effect; potency means the concentration at half of the fitted maximal effect.
# 15-hydroxyprostaglandin dehydrogenase [NAD(+)] (Homo sapiens), sequence (P15428 whole entry, looked up): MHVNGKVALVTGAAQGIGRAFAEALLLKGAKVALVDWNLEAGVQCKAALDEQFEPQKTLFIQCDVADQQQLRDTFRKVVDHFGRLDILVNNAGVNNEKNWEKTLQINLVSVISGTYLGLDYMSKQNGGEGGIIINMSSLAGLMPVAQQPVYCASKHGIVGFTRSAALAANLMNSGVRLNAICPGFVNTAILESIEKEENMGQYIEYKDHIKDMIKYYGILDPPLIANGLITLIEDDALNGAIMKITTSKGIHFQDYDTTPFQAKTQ
SMILES,"activity change, negative = inhibition",Potency
COc1ccc(/C=N/OCC(=O)N(Cc2ccccc2)c2ccccc2C(=O)O)cc1,-8.65%,–
O=C(CC(=O)N/N=C\c1cccc(Cl)c1Cl)NCc1ccccc1,-9.68%,–
COc1ccc2c(c1)O[C@@H](c1ccc3c(c1)OCO3)[C@H](OC(=O)NCCc1ccc(OC)c(OC)c1)C2=O,-3.81%,–
O=C(CSc1ccc2nnc(-c3ccccc3)n2n1)N1CCCc2ccccc21,-22.3%,–
Cc1cccc(-n2c(N)c(C(=O)N3CCN(C)CC3)sc2=S)c1,–,10 µM (active)
O=C1CC(c2cccc(Cl)c2)CC(O)=C1C=Nc1ccccc1 (stereo not given),-9.88%,–
COC(=O)C(C(=O)OC)[C@@H](NC=O)c1ccccc1,-1.83%,–
CC(=O)CC(c1ccccc1)C1C(=O)Oc2ccccc2C1=O (stereo not given),-12.2%,–
CCn1c(=N)n(CC(=O)c2cccc(OC)c2)c2ccccc21,–,35.5 µM (active)
CC(=O)N1c2ccccc2N(Cc2ccc([N+](=O)[O-])cc2)C(=O)C1(C)C,-6.13%,–
S=c1[nH]nc(-c2ccccc2)n1/N=C/c1c[nH]c2ccccc12,–,2 µM (active)
O=C(OCC(=O)c1c[nH]c2ccccc12)c1cccc(O)c1,-8.39%,–
COc1ccc(C(=O)Nc2nc(-c3ccc(OC)cc3)c(-c3ccc([N+](=O)[O-])cc3)s2)cc1,-12.2%,–
Cc1nnc(SCC(=O)NCc2cccs2)[nH]c1=O,-0.933%,–
O=C(c1cc(-c2cccc(O)c2)on1)N1CCc2ccccc2C1,–,25.1 µM (active)
CCOC(=O)C1CCCN(C(=O)C2CCN(c3nnc(-n4cccc4)s3)CC2)C1 (stereo not given),-22.6%,–
CC(=O)Nc1ccc(S(=O)(=O)NC2(C(F)(F)F)C(=O)Nc3c2c(=O)[nH]c(=O)n3Cc2ccccc2)cc1 (stereo not given),–,17.8 µM (active)
Cc1noc(/C=C/N(C)C)c1S(=O)(=O)N1CCCC(C(=O)NCc2ccco2)C1 (stereo not given),-17.1%,–
Cc1nc2ccccc2c(=O)n1CCCn1ccnc1,-6.43%,–
COc1cc(Cl)c(C)cc1NC(=O)[C@@H]1CCCN1C(=O)c1cccs1,-4.97%,–
O=C(NC1CCCCC1)c1ccc(CNc2c(N3CCOCC3)c(=O)c2=O)cc1,–,14.1 µM (active)
O=C(COC(=O)c1cc(-c2cccs2)nn1-c1ccccc1)Nc1cc([N+](=O)[O-])ccc1Cl,-0.873%,–
COc1ccc(C2CC(c3ccccc3)=NN2C(=O)CSc2nccc(=O)[nH]2)cc1 (stereo not given),-5.74%,–
Cc1ccc(C)c(NC(=S)NNC(=O)c2csc(C)c2)c1,-5.84%,–
C[C@@H](O)c1nc2ccccc2n1N,-7.02%,–

SMILES,"activity change, negative = inhibition",Potency
O=C(CSc1n[nH]c(-c2cccnc2)n1)Nc1ccnc2ccccc12,–,15.8 µM (active)
CCOC(=O)c1nnn(-c2nc(OC)nc(N(C)C)n2)c1-c1ccccc1,-1.76%,–
CCOC(=O)/C=C/C(=O)OCC(=O)NC(c1ccccc1)c1ccccc1,-29.7%,–
CCOC(=O)CSc1nnc(-c2ccncc2)o1,-12.2%,–
CCOc1cc(/C=N/O)ccc1OCc1ccccc1F,-1.63%,–
Cc1ccc(/C=C(\C#N)C(=O)Nc2cccc3ncccc23)o1,–,39.8 µM (active)
CCOC(=O)c1ccc2c(c1)nc(SCC(=O)NC(C)C)n2CC,–,31.6 µM (active)
O=C(CN1C(=O)/C(=C\c2ccc(C(F)(F)F)cc2)Sc2ccccc21)NCc1ccco1,33.1%,–
N#C/C(C(=O)N1CCOCC1)=C1/SC(Cc2ccc(F)cc2)C(=O)N1c1ccccc1 (stereo not given),-13.3%,–
COc1ccccc1-n1cnc2cc(NS(=O)(=O)c3ccccc3)ccc21,–,14.1 µM (active)
Cc1ccc2nc(SCc3nnc(-c4ccccc4[N+](=O)[O-])o3)c(C#N)cc2c1,–,1 µM (active)
O=c1c2ccccc2c(-c2ccccc2)nn1Cc1ccccc1,-16.5%,–
COC(=O)c1cc2nc(-c3ccccc3)cc(C(F)(F)F)n2n1,-14.5%,–
Cn1c(CNC(=O)c2ccccc2F)nnc1SCc1ccc(F)cc1,-8.88%,–
Cc1cc(NC(=O)Nc2ccccc2)n(-c2ccccc2)n1,-0.703%,–
CC(C)(C)C(=O)NC(NC(=S)Nc1ccc(S(N)(=O)=O)cc1)C(Cl)(Cl)Cl (stereo not given),-0.407%,–
COc1ccc(Br)cc1C(=O)NC(=S)Nc1cc(-c2nc3ccccc3[nH]2)ccc1C,–,28.2 µM (active)
CCCCNC(=O)c1ccccc1NC(=O)c1ccccc1N(C)S(C)(=O)=O,–,25.1 µM (active)
CCOC(=O)C1=C(C)Nc2sc(C(=O)c3ccc(Br)cc3)c(N)c2C1c1ccc(C(=O)OC)cc1 (stereo not given),-7.23%,–
O=C(N/N=C/c1c(Cl)[nH]c2ccccc12)c1sc2ccccc2c1Cl,-16.9%,–
O=C(CSCC(=O)Nc1cccc([N+](=O)[O-])c1)Nc1ccccc1,-9.37%,–
CC(=O)c1c(N2CCOCC2)nc(=S)n(-c2cc(C)ccc2C)c1C,-12.5%,–
O=C(/C=C/c1ccc(Cl)cc1Cl)NCc1ccco1,–,15.8 µM (active)
C[C@H]1Cc2c(-c3ccccc3)nc3c(c2CO1)CN(C(=O)C1CC1)CC3,-5.41%,–
COc1ccc(/C=C/C(=O)NC(=S)NN2CCCCC2c2cccnc2)cc1 (stereo not given),-29.9%,–

SMILES,"activity change, negative = inhibition",Potency
CN(C)c1ccc(/C=N/N(Cc2ccccc2)c2ccccc2)cc1,-11.9%,–
C#CCNc1nc(C(C)C)nc2c1nnn2Cc1ccccc1F,-2.63%,–
CC(Nc1oc(-c2ccccc2)nc1-c1ccccc1)c1ccccc1 (stereo not given),0.641% and -7.86%,–
CCOC(=O)c1c(C)[nH]c(C(=O)NCc2ccccc2OC)c1C,-7.72%,–
Cc1ccccc1OCC(=O)Nc1nc(C)c(C(=O)N(C)C)s1,-1.51%,–
CCc1ccc(C2C(C#N)=C(N)N(N(C)C)C3=C2C(=O)CCC3)s1 (stereo not given),-10.8%,–
COc1cc(CCC(=O)OCC(=O)Nc2cccc(S(N)(=O)=O)c2)cc(OC)c1OC,-6.23%,–
COc1cc(CC(=O)NCc2cccs2)cc(OC)c1OC,-17%,–
CCCCOC(=O)Cn1c(=N)n(CCN(CC)CC)c2ccccc21,-7.8%,–
Cc1cc(SCC(=O)NCCN2C(=O)CSC2=O)nc2ccccc12,-24.5%,–
O=C(NCc1ccco1)c1cc(-c2cccnc2)nc2ccc(Cl)cc12,-28%,–
CN(C)c1ccc(-n2cccc2/C=N/n2cnnc2)cc1,-4.13%,–
COC(=O)c1ccccc1NS(=O)(=O)c1ccc2[nH]c(=O)[nH]c2c1,-11.9%,–
O=C(NCc1ccccn1)c1ccc2nc(-c3ccco3)c(-c3ccco3)nc2c1,–,14.1 µM (active)
O=C(CSCc1ccc(Cl)cc1)N1CCN(Cc2ccc3c(c2)OCO3)CC1,-13.7%,–
CCc1c(C)[nH]c(=S)c(C#N)c1C,–,35.5 µM (active)
COc1ccc(C(=O)ON=C2c3ccccc3-c3ccccc32)cc1OC,-23.4%,–
CCN(CC)c1ccc2oc(=O)c(C)nc2c1,-16.7%,–
Cc1ccc(S(=O)(=O)N(C)CC(=O)N2CCc3ccccc32)cc1,-3.12%,–
Cc1ccc(Cn2ccc(NC(=O)c3cc(C(C)C)on3)n2)cc1,-19.4%,–
O=C(CCc1ccccc1)Nc1nn[nH]n1,-9.52%,–
O=C(Nc1ccccc1)OCc1cc(-c2ccc(Cl)cc2)on1,-7.01%,–
Cc1ccc(Nc2ccc(C(N)=O)cc2[N+](=O)[O-])cc1,-24.4%,–
COc1cc(NC(=O)Nc2ccc(C)cc2)cc([N+](=O)[O-])c1,-10.2%,–
O=C(O)c1cccc(N=NN2CCCCCC2)c1,-9.76%,–

SMILES,"activity change, negative = inhibition",Potency
CCn1c(=O)cc(SCC(=O)NCCC2=CCCCC2)c2ccccc21,–,7.08 µM (active)
COc1cc(NS(=O)(=O)c2ccc(N/C=C(\C=O)c3nc4cc(Cl)ccc4o3)cc2)nc(OC)n1,–,14.1 µM (active)
c1ccc(-c2noc(-c3cccs3)n2)nc1,-8.74%,–
CC(=O)Nc1cccc(/C(C)=N/NC(=O)c2ccccc2Cl)c1,-5.88%,–
O=C(c1ccc2c(c1)OCO2)N1CCN(C(=O)c2ccco2)CC1,-11.7%,–
OCCNCCOc1ccc(Cl)c(Cl)c1,-9%,–
CCOC(=O)CSc1nc2c(sc(=S)n2CCc2ccccc2)c(=O)n1Cc1ccco1,–,20 µM (active)
CCCCC(=O)Nc1ccc2c(c1)OCCO2,–,25.1 µM (active)
CCOc1cc(-c2noc(CCC(=O)N3CCOCC3)n2)ccc1OC,-8.81%,–
C=C(C)c1cccc(C(C)(C)NC(=O)NC2CCCC2)c1,-3.62%,–
CCOC(=O)c1cc2n(c1N)-c1ccccc1C2=O,–,31.6 µM (active)
CCC(C)NCCOCCOc1ccc(Br)cc1C (stereo not given),-6.54%,–
C=CCNC(=S)NNC(=O)c1ccc(Br)o1,-14.9%,–
COc1ccccc1-c1cc(C(=O)NCCCn2ccnc2)no1,-21.8%,–
COc1cccc(CC(=O)N2CCc3nc(COc4ccccc4)c4c(c3C2)CO[C@@H](C)C4)c1,-2.54%,–
C/C(=N/NC(=O)CSc1ccccn1)c1ccc([N+](=O)[O-])cc1,-12.7%,–
CCC(CC)c1nnc(NC(=O)/C=C/c2ccco2)s1,-29.6%,–
O=C(c1cccc(S(=O)(=O)N2CCOCC2)c1)N1CCOCC1,-2.21%,–
Cc1cc(C)n(CC(O)CN(c2ccccc2)S(=O)(=O)c2ccc3ccccc3c2)n1 (stereo not given),-6.52%,–
COC(=O)c1cn(-c2ccccc2)nc1-c1cccnc1,-1.05%,–
C=CCOC(=O)NC(c1ccc(F)c(F)c1)C(C(=O)COC)C(=O)OC (stereo not given),-10.1% and -9.32%,–
CCCN(CC1COc2ccccc2O1)C(=S)Nc1ccc(C)cc1 (stereo not given),-7.28%,–
CCCC/C(C)=N/NC(=O)NC1CCCCC1,-6.12%,–
O=C(CN1CCN(c2ccc(O)cc2)CC1)Nc1cc(S(=O)(=O)N2CCOCC2)ccc1Cl,-5.21%,–
COc1ccc(S(=O)(=O)NC(C)C)cc1C(=O)NC1CCCCC1,-17.6%,–
